# In PMC11102866, “Nucleosome-bound NR5A2 structure reveals pioneer factor mechanism by DNA minor groove anchor competition”:
# Key:
# [1] = molecular target: NR5A2 wild type;histone octamer (Homo sapiens;, UniProt O00482;C0HKE1;Q6ZWY9;P84244;P62806 1-541;2-130;2-126;2-136;2-103, |); test: SeEN-seq (EMSA of nucleosome library followed by sequencing); 0.8 uM human NR5A2; 20 mM Tris-HCl pH 7.5, 120 mM NaCl, 1 mM MgCl2, 10 uM ZnCl2, 1 mM DTT, 100 ug/ml BSA, room temperature, 30 min; 0.1 uM nucleosome library; high values mean tight binding
# [2] = molecular target: mouse Nr5a2 wild type;histone octamer (Mus musculus;, UniProt P45448;C0HKE1;Q6ZWY9;P84244;P62806 1-560;2-130;2-126;2-136;2-103, |); test: SeEN-seq (EMSA of nucleosome library followed by sequencing); 1.2 uM mouse Nr5a2; 20 mM Tris-HCl pH 7.5, 120 mM NaCl, 1 mM MgCl2, 10 uM ZnCl2, 1 mM DTT, 100 ug/ml BSA, room temperature, 30 min; 0.1 uM nucleosome library; high values mean tight binding
Binder,binding signal [1],binding signal [2]
"42 (nucleosome, reconstituted with mouse histones H2A, H2B, H3.3 and H4) DNA 1: ATCCTGGAGAATCCCGGTGCCGAGGCCGCTCAATTGGTCGTAGATCAAGGCCACACCGCTTAAACGCACGTACGCGCTGTCCCCCGCGTTTTAACCGCCAAGGGGATTACTCCCTAGTCTCCAGGCACGTGTCAGATATATACATCCTGTGAT DNA 2: ATCACAGGATGTATATATCTGACACGTGCCTGGAGACTAGGGAGTAATCCCCTTGGCGGTTAAAACGCGGGGGACAGCGCGTACGTGCGTTTAAGCGGTGTGGCCTTGATCTACGACCAATTGAGCGGCCTCGGCACCGGGATTCTCCAGGAT","2.74 log2 enrichment (bound/unbound, relative to Widom 601)","2.07 log2 enrichment (bound/unbound, relative to Widom 601)"
"43 (nucleosome, reconstituted with mouse histones H2A, H2B, H3.3 and H4) DNA 1: ATCCTGGAGAATCCCGGTGCCGAGGCCGCTCAATTGGTCGTAGACTCAAGGCCAACCGCTTAAACGCACGTACGCGCTGTCCCCCGCGTTTTAACCGCCAAGGGGATTACTCCCTAGTCTCCAGGCACGTGTCAGATATATACATCCTGTGAT DNA 2: ATCACAGGATGTATATATCTGACACGTGCCTGGAGACTAGGGAGTAATCCCCTTGGCGGTTAAAACGCGGGGGACAGCGCGTACGTGCGTTTAAGCGGTTGGCCTTGAGTCTACGACCAATTGAGCGGCCTCGGCACCGGGATTCTCCAGGAT","2.58 log2 enrichment (bound/unbound, relative to Widom 601)","1.55 log2 enrichment (bound/unbound, relative to Widom 601)"
"47 (nucleosome, reconstituted with mouse histones H2A, H2B, H3.3 and H4) DNA 1: ATCCTGGAGAATCCCGGTGCCGAGGCCGCTCAATTGGTCGTAGACAGCTTCAAGGCCACTTAAACGCACGTACGCGCTGTCCCCCGCGTTTTAACCGCCAAGGGGATTACTCCCTAGTCTCCAGGCACGTGTCAGATATATACATCCTGTGAT DNA 2: ATCACAGGATGTATATATCTGACACGTGCCTGGAGACTAGGGAGTAATCCCCTTGGCGGTTAAAACGCGGGGGACAGCGCGTACGTGCGTTTAAGTGGCCTTGAAGCTGTCTACGACCAATTGAGCGGCCTCGGCACCGGGATTCTCCAGGAT","1.01 log2 enrichment (bound/unbound, relative to Widom 601)","1.07 log2 enrichment (bound/unbound, relative to Widom 601)"
"7 (nucleosome, reconstituted with mouse histones H2A, H2B, H3.3 and H4) DNA 1: ATCCTGGAGTCAAGGCCAGCCGAGGCCGCTCAATTGGTCGTAGACAGCTCTAGCACCGCTTAAACGCACGTACGCGCTGTCCCCCGCGTTTTAACCGCCAAGGGGATTACTCCCTAGTCTCCAGGCACGTGTCAGATATATACATCCTGTGAT DNA 2: ATCACAGGATGTATATATCTGACACGTGCCTGGAGACTAGGGAGTAATCCCCTTGGCGGTTAAAACGCGGGGGACAGCGCGTACGTGCGTTTAAGCGGTGCTAGAGCTGTCTACGACCAATTGAGCGGCCTCGGCTGGCCTTGACTCCAGGAT","2.59 log2 enrichment (bound/unbound, relative to Widom 601)","2.08 log2 enrichment (bound/unbound, relative to Widom 601)"
"52 (nucleosome, reconstituted with mouse histones H2A, H2B, H3.3 and H4) DNA 1: ATCCTGGAGAATCCCGGTGCCGAGGCCGCTCAATTGGTCGTAGACAGCTCTAGCTCAAGGCCAACGCACGTACGCGCTGTCCCCCGCGTTTTAACCGCCAAGGGGATTACTCCCTAGTCTCCAGGCACGTGTCAGATATATACATCCTGTGAT DNA 2: ATCACAGGATGTATATATCTGACACGTGCCTGGAGACTAGGGAGTAATCCCCTTGGCGGTTAAAACGCGGGGGACAGCGCGTACGTGCGTTGGCCTTGAGCTAGAGCTGTCTACGACCAATTGAGCGGCCTCGGCACCGGGATTCTCCAGGAT","0.917 log2 enrichment (bound/unbound, relative to Widom 601)","1.16 log2 enrichment (bound/unbound, relative to Widom 601)"
"48 (nucleosome, reconstituted with mouse histones H2A, H2B, H3.3 and H4) DNA 1: ATCCTGGAGAATCCCGGTGCCGAGGCCGCTCAATTGGTCGTAGACAGCTCTCAAGGCCATTAAACGCACGTACGCGCTGTCCCCCGCGTTTTAACCGCCAAGGGGATTACTCCCTAGTCTCCAGGCACGTGTCAGATATATACATCCTGTGAT DNA 2: ATCACAGGATGTATATATCTGACACGTGCCTGGAGACTAGGGAGTAATCCCCTTGGCGGTTAAAACGCGGGGGACAGCGCGTACGTGCGTTTAATGGCCTTGAGAGCTGTCTACGACCAATTGAGCGGCCTCGGCACCGGGATTCTCCAGGAT","0.867 log2 enrichment (bound/unbound, relative to Widom 601)","0.815 log2 enrichment (bound/unbound, relative to Widom 601)"
"50 (nucleosome, reconstituted with mouse histones H2A, H2B, H3.3 and H4) DNA 1: ATCCTGGAGAATCCCGGTGCCGAGGCCGCTCAATTGGTCGTAGACAGCTCTATCAAGGCCAAAACGCACGTACGCGCTGTCCCCCGCGTTTTAACCGCCAAGGGGATTACTCCCTAGTCTCCAGGCACGTGTCAGATATATACATCCTGTGAT DNA 2: ATCACAGGATGTATATATCTGACACGTGCCTGGAGACTAGGGAGTAATCCCCTTGGCGGTTAAAACGCGGGGGACAGCGCGTACGTGCGTTTTGGCCTTGATAGAGCTGTCTACGACCAATTGAGCGGCCTCGGCACCGGGATTCTCCAGGAT","0.992 log2 enrichment (bound/unbound, relative to Widom 601)","1.01 log2 enrichment (bound/unbound, relative to Widom 601)"
"51 (nucleosome, reconstituted with mouse histones H2A, H2B, H3.3 and H4) DNA 1: ATCCTGGAGAATCCCGGTGCCGAGGCCGCTCAATTGGTCGTAGACAGCTCTAGTCAAGGCCAAACGCACGTACGCGCTGTCCCCCGCGTTTTAACCGCCAAGGGGATTACTCCCTAGTCTCCAGGCACGTGTCAGATATATACATCCTGTGAT DNA 2: ATCACAGGATGTATATATCTGACACGTGCCTGGAGACTAGGGAGTAATCCCCTTGGCGGTTAAAACGCGGGGGACAGCGCGTACGTGCGTTTGGCCTTGACTAGAGCTGTCTACGACCAATTGAGCGGCCTCGGCACCGGGATTCTCCAGGAT","0.595 log2 enrichment (bound/unbound, relative to Widom 601)","0.567 log2 enrichment (bound/unbound, relative to Widom 601)"
"49 (nucleosome, reconstituted with mouse histones H2A, H2B, H3.3 and H4) DNA 1: ATCCTGGAGAATCCCGGTGCCGAGGCCGCTCAATTGGTCGTAGACAGCTCTTCAAGGCCATAAACGCACGTACGCGCTGTCCCCCGCGTTTTAACCGCCAAGGGGATTACTCCCTAGTCTCCAGGCACGTGTCAGATATATACATCCTGTGAT DNA 2: ATCACAGGATGTATATATCTGACACGTGCCTGGAGACTAGGGAGTAATCCCCTTGGCGGTTAAAACGCGGGGGACAGCGCGTACGTGCGTTTATGGCCTTGAAGAGCTGTCTACGACCAATTGAGCGGCCTCGGCACCGGGATTCTCCAGGAT","1.14 log2 enrichment (bound/unbound, relative to Widom 601)","1.11 log2 enrichment (bound/unbound, relative to Widom 601)"
"39 (nucleosome, reconstituted with mouse histones H2A, H2B, H3.3 and H4) DNA 1: ATCCTGGAGAATCCCGGTGCCGAGGCCGCTCAATTGGTCGTTCAAGGCCATAGCACCGCTTAAACGCACGTACGCGCTGTCCCCCGCGTTTTAACCGCCAAGGGGATTACTCCCTAGTCTCCAGGCACGTGTCAGATATATACATCCTGTGAT DNA 2: ATCACAGGATGTATATATCTGACACGTGCCTGGAGACTAGGGAGTAATCCCCTTGGCGGTTAAAACGCGGGGGACAGCGCGTACGTGCGTTTAAGCGGTGCTATGGCCTTGAACGACCAATTGAGCGGCCTCGGCACCGGGATTCTCCAGGAT","0.783 log2 enrichment (bound/unbound, relative to Widom 601)","0.704 log2 enrichment (bound/unbound, relative to Widom 601)"
"40 (nucleosome, reconstituted with mouse histones H2A, H2B, H3.3 and H4) DNA 1: ATCCTGGAGAATCCCGGTGCCGAGGCCGCTCAATTGGTCGTATCAAGGCCAAGCACCGCTTAAACGCACGTACGCGCTGTCCCCCGCGTTTTAACCGCCAAGGGGATTACTCCCTAGTCTCCAGGCACGTGTCAGATATATACATCCTGTGAT DNA 2: ATCACAGGATGTATATATCTGACACGTGCCTGGAGACTAGGGAGTAATCCCCTTGGCGGTTAAAACGCGGGGGACAGCGCGTACGTGCGTTTAAGCGGTGCTTGGCCTTGATACGACCAATTGAGCGGCCTCGGCACCGGGATTCTCCAGGAT","0.693 log2 enrichment (bound/unbound, relative to Widom 601)","0.706 log2 enrichment (bound/unbound, relative to Widom 601)"
"44 (nucleosome, reconstituted with mouse histones H2A, H2B, H3.3 and H4) DNA 1: ATCCTGGAGAATCCCGGTGCCGAGGCCGCTCAATTGGTCGTAGACATCAAGGCCACCGCTTAAACGCACGTACGCGCTGTCCCCCGCGTTTTAACCGCCAAGGGGATTACTCCCTAGTCTCCAGGCACGTGTCAGATATATACATCCTGTGAT DNA 2: ATCACAGGATGTATATATCTGACACGTGCCTGGAGACTAGGGAGTAATCCCCTTGGCGGTTAAAACGCGGGGGACAGCGCGTACGTGCGTTTAAGCGGTGGCCTTGATGTCTACGACCAATTGAGCGGCCTCGGCACCGGGATTCTCCAGGAT","2.41 log2 enrichment (bound/unbound, relative to Widom 601)","1.31 log2 enrichment (bound/unbound, relative to Widom 601)"
"41 (nucleosome, reconstituted with mouse histones H2A, H2B, H3.3 and H4) DNA 1: ATCCTGGAGAATCCCGGTGCCGAGGCCGCTCAATTGGTCGTAGTCAAGGCCAGCACCGCTTAAACGCACGTACGCGCTGTCCCCCGCGTTTTAACCGCCAAGGGGATTACTCCCTAGTCTCCAGGCACGTGTCAGATATATACATCCTGTGAT DNA 2: ATCACAGGATGTATATATCTGACACGTGCCTGGAGACTAGGGAGTAATCCCCTTGGCGGTTAAAACGCGGGGGACAGCGCGTACGTGCGTTTAAGCGGTGCTGGCCTTGACTACGACCAATTGAGCGGCCTCGGCACCGGGATTCTCCAGGAT","2.28 log2 enrichment (bound/unbound, relative to Widom 601)","1.87 log2 enrichment (bound/unbound, relative to Widom 601)"
"46 (nucleosome, reconstituted with mouse histones H2A, H2B, H3.3 and H4) DNA 1: ATCCTGGAGAATCCCGGTGCCGAGGCCGCTCAATTGGTCGTAGACAGCTCAAGGCCAGCTTAAACGCACGTACGCGCTGTCCCCCGCGTTTTAACCGCCAAGGGGATTACTCCCTAGTCTCCAGGCACGTGTCAGATATATACATCCTGTGAT DNA 2: ATCACAGGATGTATATATCTGACACGTGCCTGGAGACTAGGGAGTAATCCCCTTGGCGGTTAAAACGCGGGGGACAGCGCGTACGTGCGTTTAAGCTGGCCTTGAGCTGTCTACGACCAATTGAGCGGCCTCGGCACCGGGATTCTCCAGGAT","0.748 log2 enrichment (bound/unbound, relative to Widom 601)","0.651 log2 enrichment (bound/unbound, relative to Widom 601)"
"45 (nucleosome, reconstituted with mouse histones H2A, H2B, H3.3 and H4) DNA 1: ATCCTGGAGAATCCCGGTGCCGAGGCCGCTCAATTGGTCGTAGACAGTCAAGGCCACGCTTAAACGCACGTACGCGCTGTCCCCCGCGTTTTAACCGCCAAGGGGATTACTCCCTAGTCTCCAGGCACGTGTCAGATATATACATCCTGTGAT DNA 2: ATCACAGGATGTATATATCTGACACGTGCCTGGAGACTAGGGAGTAATCCCCTTGGCGGTTAAAACGCGGGGGACAGCGCGTACGTGCGTTTAAGCGTGGCCTTGACTGTCTACGACCAATTGAGCGGCCTCGGCACCGGGATTCTCCAGGAT","0.761 log2 enrichment (bound/unbound, relative to Widom 601)","0.671 log2 enrichment (bound/unbound, relative to Widom 601)"
